Only some compounds are listed: those with a hit (about 18% of all), similar ones and a draw of the others.
DT40 TDP1 no CPT: qHTS for Inhibitors of human tyrosyl-DNA phosphodiesterase 1 (TDP1): qHTS in cells in absence of CPT; DT40 Tdp1-/- hTDP1 cells, no CPT, ATP luminescence, 48 h; Potency, µM (titrated, usually from 46.2 µM), for inactives: top-dose activity change, negative = growth inhibition, actives largely listed as inhibitors; 420,000 tested, 15% active; AID 686978, 2013; further: potency means the concentration at half of the fitted maximal effect; nearly all actives have a fitted effect of over 55% in size
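Seeded 400 DT40-hTDP1 cells/well (vehicle DMSO, no 20 nM CPT); pinned compounds; ≥48 hr at 37 °C; CellTiter-Glo luminescence as viability measure.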
RORgamma inh: qHTS for inhibitors of ROR gamma transcriptional activity; Drosophila S2 Gal4-RORgamma UAS-luciferase reporter, 20 h; Potency, µM (highest dose often 53.6 µM), for the others: top-dose activity change, negative = inhibition, most hits filed as inhibitors; 310,000 tested, 5.4% active; AID 2551, 2010; further: potency means the concentration at half of the fitted maximal effect; nearly all actives have a fitted effect of over 60% in size
Target sequence (P51450 whole entry, looked up, the tested form may be a part): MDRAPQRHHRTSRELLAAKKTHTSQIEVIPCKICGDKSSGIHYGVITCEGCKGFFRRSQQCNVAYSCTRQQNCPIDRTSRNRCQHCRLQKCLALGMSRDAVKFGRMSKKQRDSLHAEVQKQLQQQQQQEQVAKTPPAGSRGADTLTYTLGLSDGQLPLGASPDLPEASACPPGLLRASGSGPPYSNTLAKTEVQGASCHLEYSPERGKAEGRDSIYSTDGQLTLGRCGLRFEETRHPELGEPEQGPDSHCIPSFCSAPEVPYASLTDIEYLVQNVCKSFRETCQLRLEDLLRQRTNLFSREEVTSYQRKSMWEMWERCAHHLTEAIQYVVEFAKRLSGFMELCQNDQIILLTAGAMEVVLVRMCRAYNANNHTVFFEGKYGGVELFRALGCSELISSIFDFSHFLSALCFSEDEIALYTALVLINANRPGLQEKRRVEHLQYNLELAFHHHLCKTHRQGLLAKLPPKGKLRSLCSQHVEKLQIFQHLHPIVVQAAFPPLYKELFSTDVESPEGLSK
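Drosophila S2 cells stably expressing Gal4-DBD/mouse RORγ fusion under metallothionein promoter plus UAS-luciferase; compound 1 h, then 700 uM CuSO4 induction for 20 h at ambient temperature; inhibition read as reduced luminescence.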
IL-1B inflam inh: qHTS for Inhibitors of Inflammasome Signaling: IL-1-beta AlphaLISA Primary Screen. activity change, % at 57.5 µM. AID 743279, 2014. THP-1 LPS/ATP IL-1B secretion, AlphaLISA, 16 h; active compounds read low. 360,000 tested, 4.7% active; in the data active means activity change below about -50%; inconclusive means mostly about -30% to -49%
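Secreted IL-1B measured by AlphaLISA bead assay after 16 h compound exposure of THP-1 cells; compounds (final up to 57.5 uM) added 1 h before LPS (250 ng/mL) and ATP (1.25 mM) stimulation; lower signal means less secretion.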
LDHA block: qHTS assay for inhibitors of human lactate dehydrogenase; L-lactate dehydrogenase A chain (Homo sapiens), P00338; 480,000 tested, 0.15% active; activity change, % (values are at about 110 or 230 µM); purified LDHA, NADH/diaphorase-resazurin fluorescence; active compounds read low; in the data active means activity change below about -30%; inconclusive means mostly about -25% to -30%;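 further: plate controls were DMSO wells for no effect and wells without enzyme for full effect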
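Remaining NADH was detected by diaphorase (0.133 mg/mL) converting 37 µM resazurin to fluorescent resorufin, read at 0 and 20 minutes. The preceding 5-minute room-temperature reaction used 2 nM LDHA, 0.2 mM sodium pyruvate and 0.06 mM NADH at pH 7.4.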
VP16 counter: VP16 counterscreen qHTS for inhibitors of ROR gamma transcriptional activity; Drosophila S2 Gal4-VP16 UAS-luciferase, luminescence, 20 h; Potency, µM (highest dose often 53.6 µM), without a hit: at the top dose activity, negative = inhibition, hits mostly inhibitors; 310,000 tested, 3.5% active;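 further: Gal4-VP16 expression switched on by copper sulfate through the metallothionein promoter; potency means the concentration at half of the fitted maximal effect; nearly all actives have a fitted effect of over 50% in size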
TDP1 cell CPT: qHTS for Inhibitors of human tyrosyl-DNA phosphodiesterase 1 (TDP1): qHTS in cells in presence of CPT. 420,000 tested, 12% active. Potency, µM (series often up to 46.2 µM), for inactives: top-dose activity change, negative = growth inhibition, actives largely listed as inhibitors. AID 686979, 2013. chicken DT40 Tdp1-/-;hTDP1 cells + 20 nM CPT, ATP luminescence, 48 h; further: potency means the concentration at half of the fitted maximal effect; nearly all actives have a fitted effect of over 55% in size
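Chicken DT40 Tdp1-/- cells complemented with human TDP1, 400 cells/well, exposed to compounds plus 20 nM camptothecin for at least 48 h at 37 C; viability read as ATP content by CellTiter-Glo luminescence.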
Numbers without * were called inactive; ? = inconclusive; / = no result given; [ ] = remark or other dose. Unless noted, the call rests on the fitted dose curve; in most records, active means well fitted curve in the direction sought with a large enough effect; inconclusive means small, poorly fitted or top-dose-only effect, or another doubt; inactive means no such curve, though single readings can be large; an effect the other way counts as inactive or inconclusive. Unless noted, on the % scale 0 is the no-effect control and ±100 the full control effect.

SMILES | DT40 TDP1 no CPT | RORgamma inh | IL-1B inflam inh | LDHA block | VP16 counter | TDP1 cell CPT
O=C(Nc1ccc(F)c(F)c1)c1ccc(-n2cncn2)c([N+](=O)[O-])c1 | ? | / | ? | -2 | / | 8.2µM*
O=C1NC(=O)/C(=C/c2ccc(-c3cccc([N+](=O)[O-])c3)o2)S1 | ? | -1% | -10 | -13 | -4% | 16µM*
CCCCn1c(=O)[nH]c(=O)c2c1nc(CCC(=O)NC1CCN(CC)CC1)n2CC(C)C | / | / | / | -10 | / | /
Cc1ccc(C2=CC(C)(c3ccc(C)cc3)Nc3nc(C(F)(F)F)nn32)cc1 (configuration not stated) | ? | 12% | -5 | -1 | ? | ?
CCONC(=O)c1ccc(NC(=O)c2cccs2)cc1 | / | / | / | 4 | / | /
CCCn1c(=O)[nH]c(=O)c2c1nc(-c1ccc(OCC#N)c(OC)c1)n2CCN1CCOCC1 | / | / | / | -18 | / | /
NC(=O)NCc1ccc(C(=O)NNC(=O)c2c[nH]c3ccccc23)cc1 | / | / | / | 4 | / | /
Cc1ccccc1C(=O)NC(c1ccccc1)C(C)(C)C (configuration not stated) | / | / | / | 1 | / | /
O=C(O)Cn1c(SCCOc2ccccc2F)nc2ccccc21 | 16µM* | -1% | 12 | -6 | ? | ?
O=C1CCN(CCc2ccccc2)CCN1[C@H](CSc1ccc(Br)cc1)Cc1ccccc1 | 15µM* | 38% | -11 | 1 | -1% | 16µM*
O=C(COc1ccccc1)Nc1nc(-c2cccnc2)cs1 | ? | / | 21 | -6 | / | ?
CCC(Cc1ccccc1)n1c(=S)[nH]c2ccccc2c1=O (configuration not stated) | -1% | 3.5µM* | 6 | 1 | ? | 2%
COc1cccc(-n2cc(C(=O)NCCCOC(C)C)c3ccccc3c2=O)c1 | 6% | 5% | -24 | -12 | 7% | -9%
CN(C)S(=O)(=O)c1ccc(NC(=O)COc2ncnc3ccc(Br)cc23)cc1 | / | / | / | -3 | / | /
COc1cc(C2SCC(=O)N2c2nnc(C34CC5CC(CC(C5)C3)C4)s2)cc(OC)c1OC (configuration not stated) | ? | -15% | -55* | 4 | -13% | 18µM*
COc1ccc(CNC(=O)C(c2cccs2)N(Cc2ccco2)C(=O)Cc2cccs2)cc1 (configuration not stated) | 23µM* | ? | ? | 0 | -30% | ?
Cc1nc2c3ccccc3nc(NNC(=O)CCC(=O)N3CCN(c4cccc(C(F)(F)F)c4)CC3)n2n1 | 23µM* | / | / | 2 | / | 21µM*
Cc1cccc(C(=O)N2CC3(C)CC2CC(C)(C)C3)c1 (configuration not stated) | 23µM* | 18% | 22 | -2 | -1% | 21µM*
C/C(=C\C(=O)c1ccc(Br)cc1)NNC(=O)c1ccc(O)cc1 | ? | 5µM* | 69 | -8 | 4.5µM* | 13µM*
Cc1cccc(N2CCN(C(=O)c3cccn4c(=O)c5cc(Cl)ccc5nc34)CC2C)c1 (configuration not stated) | ? | / | / | 1 | / | 18µM*
Cn1cncc1C#Cc1c(C=O)[nH]c2ccccc12 | 10µM* | / | 16 | 1 | / | 5.8µM*
COc1ccc(-n2nnnc2C2CCN(S(=O)(=O)c3ccc(F)cc3Cl)CC2)cc1 | 16µM* | / | / | 4 | / | ?
CC1=C(C(=O)OC(C)(C)C)C(c2ccc(F)cc2)C(C#N)=C(N)O1 (configuration not stated) | / | / | / | -15 | / | /
COc1cc(S(=O)(=O)Nc2cccc(C)c2)ccc1NC(=O)c1cccnc1 | 15µM* | -1%[10 µM] | 0 | -6 | -12% | ?

Screens from PubChem BioAssay.
